Source: PubChem BioAssay (NCATS)
Records with an inconclusive call do not appear. Activity calls are given as the source filed them. Unless noted, calls come from the whole dose curve; as a rule, active = well fitted curve in the direction sought with a large enough effect; inconclusive = small, poorly fitted or top-dose-only effect, or another doubt; inactive = no such curve, though single readings can be large; an effect the other way counts as inactive or inconclusive.

Tests used:
[1] = AP1 Signaling Pathway (AID 357; active = well fitted curve in either direction with a large enough effect, not every such curve was filed as active;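 note: ME-180 reporter cells stimulated with EGF at its EC50 level; % is set by controls: 0 for no effect and ±100 for the full control effect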); settings: ME-180 AP-1-bla reporter, EGF-induced, beta-lactamase ratio, 5 h; at 38 µM (top of the series)
Summary of the method: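 Titration-series screen for positive or negative modulators of EC50 EGF-induced signaling in ME-180 cells carrying an AP-1-driven beta-lactamase reporter. After 5 hours at 37 degrees Celsius, CCF4 460nm/530nm emission ratio gave %Activity; AC50 values derived.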

[2] = target: Cytochrome P450 1A2 (Homo sapiens) (UniProt P05177); assay: p450-cyp1a2 (AID 410; calls by dose curve; note: potency is the fitted concentration of half-maximal effect)
Cytochrome P450 1A2 (Homo sapiens), sequence (P05177 whole entry, looked up): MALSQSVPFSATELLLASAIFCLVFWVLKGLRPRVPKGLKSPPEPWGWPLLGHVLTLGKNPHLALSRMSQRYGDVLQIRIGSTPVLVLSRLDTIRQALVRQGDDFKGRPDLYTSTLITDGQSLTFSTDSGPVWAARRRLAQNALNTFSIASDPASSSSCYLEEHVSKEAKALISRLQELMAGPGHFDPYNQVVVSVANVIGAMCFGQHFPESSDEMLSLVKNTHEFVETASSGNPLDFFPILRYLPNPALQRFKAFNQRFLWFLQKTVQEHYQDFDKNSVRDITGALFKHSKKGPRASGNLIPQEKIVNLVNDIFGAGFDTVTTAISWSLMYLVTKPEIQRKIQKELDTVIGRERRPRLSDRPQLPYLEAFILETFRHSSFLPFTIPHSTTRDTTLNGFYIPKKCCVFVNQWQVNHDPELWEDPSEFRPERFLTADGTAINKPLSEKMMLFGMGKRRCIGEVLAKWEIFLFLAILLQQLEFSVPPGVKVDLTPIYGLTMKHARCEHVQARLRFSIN
Summary of the method: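 20nM CYP1A2 with 100uM Luciferin-ME (at Km) in 100mM KPO4; compound preincubated 10 min, NADPH regeneration added, 60 min at room temperature. Luciferin quantified by luminescence after detection reagent; normalized to 57 uM furafylline.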

[3] = NFAT Signaling Pathway (AID 444; active = well fitted curve in either direction with a large enough effect, not every such curve was filed as active;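 note: carbachol stimulus at about its EC50 of 1 µM final; % is set by controls: 0 for no effect and ±100 for the full control effect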); settings: Jurkat NFAT-bla M1, carbachol, beta-lactamase ratio, 5 h; at 38 µM (top of the series)
Summary of the method: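 Jurkat cells with NFAT-driven β-lactamase reporter and co-expressed M1 receptor, stimulated with carbachol (final 1 uM, ~EC50), compound titration, 5 h at 37 °C. CCF4 loaded 1 h at RT; 460/530 nm ratio gave %activity and AC50.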

[4] = Stat Signaling Pathway (AID 446; active = well fitted curve in either direction with a large enough effect, not every such curve was filed as active;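 note: ME-180 cervical cancer cells given 40 pM IL-6 alongside compound; SIE-controlled beta-lactamase reporter measured as 460/530 nm FRET emission ratio; % is set by controls: 0 for no effect and ±100 for the full control effect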); settings: ME-180 SIE beta-lactamase reporter, IL-6 stimulated, 5 h; at 38 µM (top of the series)
Summary of the method: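 Reporter line: ME-180 cervical carcinoma, SIE-beta-lactamase. Treatment: compound with 40 pM IL-6, 5 hrs, 37 C, in low-serum OPTI-MEM with 10 mM HEPES pH 7.3. Detection: 460/530 nm fluorescence.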

[5] = target: Glucocorticoid receptor (Homo sapiens) (UniProt P04150); assay: GR-GFP Redistribution (AID 450;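 active = compounds whose dose series gives a full or clear partial fitted curve of increased nuclear translocation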; note: potency is the fitted concentration of half-maximal effect); settings: U2OS GR-GFP nuclear translocation, laser cytometry, 2 h
Glucocorticoid receptor (Homo sapiens), sequence (P04150 whole entry, looked up, the tested form may be a part): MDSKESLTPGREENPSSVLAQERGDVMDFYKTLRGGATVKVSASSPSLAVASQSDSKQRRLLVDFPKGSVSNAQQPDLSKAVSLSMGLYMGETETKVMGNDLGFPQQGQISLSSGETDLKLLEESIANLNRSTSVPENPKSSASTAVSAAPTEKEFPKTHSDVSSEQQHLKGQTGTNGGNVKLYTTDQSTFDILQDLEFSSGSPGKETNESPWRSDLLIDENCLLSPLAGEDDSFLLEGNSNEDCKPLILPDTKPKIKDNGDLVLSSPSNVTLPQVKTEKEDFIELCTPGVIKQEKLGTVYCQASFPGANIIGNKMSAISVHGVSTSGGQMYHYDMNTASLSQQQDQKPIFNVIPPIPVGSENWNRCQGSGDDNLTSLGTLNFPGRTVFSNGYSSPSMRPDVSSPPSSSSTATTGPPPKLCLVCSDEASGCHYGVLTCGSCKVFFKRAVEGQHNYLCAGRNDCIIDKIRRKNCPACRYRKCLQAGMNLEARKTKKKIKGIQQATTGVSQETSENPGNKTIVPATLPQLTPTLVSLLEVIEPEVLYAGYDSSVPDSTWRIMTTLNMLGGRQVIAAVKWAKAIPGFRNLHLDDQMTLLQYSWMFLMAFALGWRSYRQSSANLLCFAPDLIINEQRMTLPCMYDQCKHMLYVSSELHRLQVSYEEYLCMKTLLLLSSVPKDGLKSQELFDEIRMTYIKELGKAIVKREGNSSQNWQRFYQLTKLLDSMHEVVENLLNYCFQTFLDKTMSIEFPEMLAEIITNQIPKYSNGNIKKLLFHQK

[6] = target: Glucocorticoid receptor (Homo sapiens) (UniProt P04150); assay: GR-EFC Redistribution (AID 451; calls by dose curve; note: potency is the fitted concentration of half-maximal effect); settings: CHO-K1 GR-EFC translocation, beta-gal luminescence, 2 h
Summary of the method: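 CHO-K1 cells expressing nuclear EA and GR-ED fragments of b-gal; compounds titrated up to 46 uM final, 2 h at 37 C. GR nuclear translocation read as complemented b-gal luminescence after 1 h RT detection.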

[7] = target: Mitogen-activated protein kinase 10 (Mus musculus) (UniProt Q61831); assay: JNK3 AlphaScreen Assay (AID 530; active = well fitted curve in either direction with a large enough effect, not every such curve was filed as active;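 note: kinase came from lysate of stimulated human HepG2 cells; signal reports phosphorylation of biotinylated GST-cJun 1-79 at Ser73 with 10 µM ATP; % is set by controls: 0 for no effect and ±100 for the full control effect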)
Summary of the method: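 Pre-activated (IL-1β/TNFα) JNK3 in HepG2 lysates phosphorylates biotin-GST-cJun(1-79), 10 uM ATP; anti-phospho-cJun(Ser73) AlphaScreen read at room temperature, pH 7.6 Tris buffer. Compounds pre-incubated 15 min as titrations.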

[8] = target: 3',5'-cyclic-AMP phosphodiesterase 4B (Homo sapiens) (UniProt Q07343); assay: qHTS Assay for Inhibitors of PDE-IV (AID 607; active = well fitted activation curve with a large enough effect in the main read-out, with a control signal flat, not every such curve was filed as active; note: % of control where 0% means no effect)
Summary of the method: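 Cell-based read-out of cAMP via a modified cyclic nucleotide-gated channel and membrane potential dye (535/590 nm) in HEK293 cells expressing PDE4 endogenously. Compounds tested up to 22.9 uM final; 100 uM RO 20-1724 reference.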

[9] = target: Guanine nucleotide-binding protein G(i) subunit alpha-1 (Homo sapiens) (UniProt P63096); assay: qHTS Assay for Inhibitors of RGS12 GoLoco Motif Activity (Green Fluorophore) (AID 879);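 note: 0% = labeled peptide with Gαi1 and full inhibition = labeled peptide alone without protein; negative values mean loss of peptide binding seen as reduced polarization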
Summary of the method: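 Fluorescence polarization assay: 50 nM Gαi1 with 10 nM FITC-labeled RGS12 GoLoco peptide in 10 mM Tris pH 7.5, 150 mM NaCl, 0.1 mM GDP, 0.05% NP40, 10 min at room temperature with compound.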

[10] = target: Muscarinic acetylcholine receptor M1 (Rattus norvegicus) (UniProt P08482); assay: qHTS Assay for Antagonists of Acetylcholine Muscarinic M1 Receptor: Kinetic Measurement of Intracellular Calcium Response (AID 943); note: nearly all actives have a fitted effect of over 75% in size
Summary of the method: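 CHO cells expressing rat M1 receptor, Fluo-4 loaded, preincubated 10 min with compound, then stimulated with EC80 carbachol (100 nM final). Kinetic calcium fluorescence over 4 min; response taken as peak over basal signal.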

[11] = target: Alpha-galactosidase A (Homo sapiens) (UniProt P06280); assay: Counterscreen for Glucocerebrosidase Inhibitors: qHTS Assay for Human alpha-Galactosidase at pH 4.5 (AID 992); note: 0% is about no effect
Alpha-galactosidase A (Homo sapiens), sequence (P06280 whole entry, looked up): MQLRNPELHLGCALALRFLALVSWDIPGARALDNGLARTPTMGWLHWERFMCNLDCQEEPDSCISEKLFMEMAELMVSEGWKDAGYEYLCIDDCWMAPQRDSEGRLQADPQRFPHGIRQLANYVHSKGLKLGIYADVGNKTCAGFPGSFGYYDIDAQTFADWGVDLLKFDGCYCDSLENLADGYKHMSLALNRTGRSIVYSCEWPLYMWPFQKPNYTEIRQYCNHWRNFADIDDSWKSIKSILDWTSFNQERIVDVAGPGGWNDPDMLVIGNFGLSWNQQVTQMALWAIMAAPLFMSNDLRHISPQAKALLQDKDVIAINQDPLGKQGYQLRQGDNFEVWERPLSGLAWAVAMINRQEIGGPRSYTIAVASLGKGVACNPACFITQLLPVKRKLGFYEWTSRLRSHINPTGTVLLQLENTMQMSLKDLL
Summary of the method: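 Quantitative HTS: compounds tested from 0.7 nM up to 77 uM against 2 nM enzyme with 80 uM 4-MU alpha-D-galactopyranoside. The 20 min room-temperature reaction is stopped with 1M NaOH/1M glycine, pH 10.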

[12] = target: alpha-glucosidase (Oryza sativa, rice) (UniProt Q653V4); assay: Counterscreen for Glucocerebrosidase Inhibitors: qHTS Assay for Rice alpha-Glucosidase at pH 5.0 (AID 997);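 note: 0% = full activity with enzyme and -100% = basal without enzyme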
Summary of the method: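 Rice alpha-glucosidase (4 nM final) with 400 uM 4-methylumbelliferyl-alpha-D-glucopyranoside in citrate buffer pH 5.0, 20 min at room temperature, stopped at pH 10; fluorescence 365/440 nm, compounds 0.7 nM–77 uM, AC50 from Hill fits.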

[13] = Validation of Assay for Modulators of Lamin A Splicing (AID 1459; active = well fitted curve in the direction sought with a large enough effect in the signal ratio; the % refers to the signal ratio;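 note: cells exposed to compound for two days before reading; 0% is about no effect; ratio rise marks activators and ratio drop marks inhibitors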)
Summary of the method: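 Splicing correction is reported by an EGFP-containing lamin A minigene in stably transfected S3 HeLa cells, while DsRed2 controls for viability and nonspecific signal. Cells are exposed to compounds for 48 hrs before the GFP over RFP ratio is taken.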

[14] = qHTS Assay for Lipid Storage Modulators (AID 1519; calls by dose curve); settings: Drosophila S3 cells, BODIPY lipid droplet/cell ratio, laser cytometry, cells loaded with oleic acid
Summary of the method: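 Cells seeded at 5,000 per well were treated with compounds over a concentration series and loaded with oleic acid (400 uM, as added). Lipid droplet fluorescence (488 nm excitation, 500-530 nm channel) was read by laser-scanning cytometry and normalized to 20 uM Triacsin C.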

[15] = target: DNA repair nuclease/redox regulator APEX1 (Homo sapiens) (UniProt P27695); assay: qHTS Validation Assay for Inhibitors of the Human Apurinic/apyrimidinic Endonuclease 1 (APE1) (AID 1705)
DNA repair nuclease/redox regulator APEX1 (Homo sapiens), sequence (P27695 whole entry, looked up): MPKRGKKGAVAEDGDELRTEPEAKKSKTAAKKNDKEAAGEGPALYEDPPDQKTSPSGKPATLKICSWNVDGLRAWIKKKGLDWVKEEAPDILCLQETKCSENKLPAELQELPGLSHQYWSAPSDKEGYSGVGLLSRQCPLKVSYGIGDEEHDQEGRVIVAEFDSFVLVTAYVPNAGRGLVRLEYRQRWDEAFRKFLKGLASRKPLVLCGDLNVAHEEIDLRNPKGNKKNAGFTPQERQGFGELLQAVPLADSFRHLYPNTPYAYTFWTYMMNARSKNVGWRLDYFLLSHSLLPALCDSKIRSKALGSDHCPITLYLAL
Summary of the method: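 Endonuclease activity of human APE1 is followed as dequenching when the enzyme incises a tetrahydrofuran abasic site in a short duplex labelled 5'-TAMRA/3'-BHQ-2 (50 nM final), after 15 min enzyme–compound preincubation at room temperature.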

[16] = target: Endonuclease 4 (Escherichia coli (strain K12)) (UniProt P0A6C1); assay: Counterscreen for APE1 Inhibitors: qHTS Validation Assay for Inhibitors of Endonuclease IV (AID 1708); note: % is set by controls: 0 for no effect and ±100 for the full control effect
Summary of the method: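 E. coli EndoIV at 2 nM final, preincubated 15 min at room temperature with compound, then 50 nM TAMRA/BHQ-2 THF abasic-site duplex added. Buffer: 50 mM Tris-HCl pH 7.5, 50 mM NaCl, 2 mM MgCl2, 1 mM DTT, 0.01% Tween-20. Kinetic fluorescence increase, third minus first read.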

[17] = qHTS for differential inhibitors of proliferation of Plasmodium falciparum line 7G8 (AID 1815);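 note: parasite growth measured after three days of incubation; plate controls were vehicle wells for no effect and reference inhibitor wells for full effect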
[18] = qHTS for differential inhibitors of proliferation of Plasmodium falciparum line GB4 (AID 1816); settings: Potency: Plasmodium falciparum GB4 proliferation inhibition;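 note: parasite growth measured after 72 h incubation; 0% = vehicle DMSO and -100% = reference inhibitor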
[19] = qHTS for differential inhibitors of proliferation of Plasmodium falciparum line 3D7 (AID 1876);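 note: parasite growth measured after three days of culture; 0% = vehicle wells and -100% = reference inhibitor wells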
[20] = qHTS for differential inhibitors of proliferation of Plasmodium falciparum line D10 (AID 1877);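 note: parasites grown with compound for 72 h before DNA staining; plate controls were vehicle wells for no effect and reference inhibitor wells for full effect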
[21] = qHTS for differential inhibitors of proliferation of Plasmodium falciparum line Dd2 (AID 1882); settings: Potency: Plasmodium falciparum Dd2 proliferation inhibition;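 note: plate controls were DMSO vehicle for no effect and 0.29 µM artemisinin for full effect; nearly all actives have a fitted effect of over 65% in size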
Summary of the method: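 Dd2-infected erythrocytes (0.3% parasitemia, 2.5% hematocrit final) incubated with compound 72 h at 37 C, 5% CO2; lysed with saponin/Triton buffer containing SYBR Green I, incubated overnight in the dark, then read by fluorescence (485/535 nm). Normalized to 0.29 uM artemisinin and DMSO.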

[22] = qHTS for differential inhibitors of proliferation of Plasmodium falciparum line W2 (AID 1883); settings: Potency: Plasmodium falciparum W2 proliferation inhibition;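 note: parasites grown with compound for 72 h before lysis and staining; 0% = vehicle wells and -100% = control inhibitor wells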
[23] = qHTS for differential inhibitors of proliferation of Plasmodium falciparum line HB3 (AID 1886); settings: Potency: Plasmodium falciparum HB3 proliferation inhibition;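 note: parasites grown with compound for 72 h before SYBR Green readout; plate controls were vehicle for no effect and reference inhibitor for full effect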
[24] = target: ATP-dependent DNA helicase Q1 (Homo sapiens) (UniProt P46063); assay: qHTS Validation Assay for Inhibitors of RecQ-Like Dna Helicase 1 (RECQ1) (AID 2353);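 note: plate controls were DMSO vehicle for no effect and enzyme-free control for full effect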
ATP-dependent DNA helicase Q1 (Homo sapiens), sequence (P46063 whole entry, looked up): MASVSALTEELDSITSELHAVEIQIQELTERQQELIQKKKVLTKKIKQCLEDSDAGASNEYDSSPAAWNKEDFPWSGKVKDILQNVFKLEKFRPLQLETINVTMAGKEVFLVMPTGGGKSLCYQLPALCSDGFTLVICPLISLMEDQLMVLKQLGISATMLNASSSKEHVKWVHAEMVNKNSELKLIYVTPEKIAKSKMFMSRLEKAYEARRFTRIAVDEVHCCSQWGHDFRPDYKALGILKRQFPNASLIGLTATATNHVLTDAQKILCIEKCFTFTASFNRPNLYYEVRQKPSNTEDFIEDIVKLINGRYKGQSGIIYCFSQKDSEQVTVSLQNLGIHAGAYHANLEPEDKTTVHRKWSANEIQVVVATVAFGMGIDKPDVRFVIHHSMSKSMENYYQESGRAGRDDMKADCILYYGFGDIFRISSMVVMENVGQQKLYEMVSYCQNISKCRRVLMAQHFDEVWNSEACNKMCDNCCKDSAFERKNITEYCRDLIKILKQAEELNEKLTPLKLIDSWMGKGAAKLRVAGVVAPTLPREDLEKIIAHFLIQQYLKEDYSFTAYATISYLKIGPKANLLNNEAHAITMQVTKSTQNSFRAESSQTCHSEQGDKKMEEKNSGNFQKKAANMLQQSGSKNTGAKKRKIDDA
Summary of the method: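 50 nM RECQ1T1 preincubated 15 min with compound in Tris pH 8.0 buffer with MgCl2, DTT, Tween-20 and 2.5 ug/ml poly(dI-dC); started with 200 nM TAMRA/BHQ-2 forked duplex and 2 mM ATP. Unwinding read as fluorescence (525/598 nm), two reads 2 h apart.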

[25] = Validation screen for small molecules that induce DNA re-replication in MCF 10A normal breast cells (AID 463097); note: 0% is about no effect; nearly all actives have a fitted effect of over 60% in size
Summary of the method: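 DNA re-replication was detected as a rise in nuclei with elevated Hoechst fluorescence after a 48 hr compound exposure of MCF 10A cells at 37 C.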

[26] = Quantitative high throughput screen for delayed death inhibitors of the malarial parasite plastid, 48 hour incubation (AID 488752); note: % is set by controls: 0 for no effect and ±100 for the full control effect; nearly all actives have a fitted effect of over 65% in size
Summary of the method: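 Erythrocytes infected with firefly luciferase-expressing P. falciparum (2% hematocrit, 0.1% parasitemia) cultured with compound for 48 h at 37 C, 5% CO2, in RPMI 1640/0.5% Albumax. Growth inhibition read as loss of luminescence.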

[27] = target: M-phase phosphoprotein 8 (Homo sapiens) (UniProt Q99549); assay: qHTS Validation Assay for Inhibitors for MPP8 Chromodomain Interactions with Methylated Histone Tails (AID 488949);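 note: AlphaScreen signal from MPP8 chromodomain bound to biotinylated H3K9me3 peptide; top concentration of the series differs between compounds; % is set by controls: 0 for no effect and ±100 for the full control effect; nearly all actives have a fitted effect of over 55% in size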
Summary of the method: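 Disruption of the preformed MPP8–trimethyl-H3K9 peptide complex (both 50 nM, 30 min, RT) is measured after 30 min compound exposure, using AlphaScreen proximity beads; aurintricarboxylic acid titration serves as plate control.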

[28] = target: Transient receptor potential cation channel subfamily V member 1 (Homo sapiens) (UniProt Q8NER1); assay: HTS Assay for Compounds that Act as Enhancers of the Vanilloid Receptor 1 (AID 488979); note: 0% is about no effect
Transient receptor potential cation channel subfamily V member 1 (Homo sapiens), sequence (Q8NER1 whole entry, looked up): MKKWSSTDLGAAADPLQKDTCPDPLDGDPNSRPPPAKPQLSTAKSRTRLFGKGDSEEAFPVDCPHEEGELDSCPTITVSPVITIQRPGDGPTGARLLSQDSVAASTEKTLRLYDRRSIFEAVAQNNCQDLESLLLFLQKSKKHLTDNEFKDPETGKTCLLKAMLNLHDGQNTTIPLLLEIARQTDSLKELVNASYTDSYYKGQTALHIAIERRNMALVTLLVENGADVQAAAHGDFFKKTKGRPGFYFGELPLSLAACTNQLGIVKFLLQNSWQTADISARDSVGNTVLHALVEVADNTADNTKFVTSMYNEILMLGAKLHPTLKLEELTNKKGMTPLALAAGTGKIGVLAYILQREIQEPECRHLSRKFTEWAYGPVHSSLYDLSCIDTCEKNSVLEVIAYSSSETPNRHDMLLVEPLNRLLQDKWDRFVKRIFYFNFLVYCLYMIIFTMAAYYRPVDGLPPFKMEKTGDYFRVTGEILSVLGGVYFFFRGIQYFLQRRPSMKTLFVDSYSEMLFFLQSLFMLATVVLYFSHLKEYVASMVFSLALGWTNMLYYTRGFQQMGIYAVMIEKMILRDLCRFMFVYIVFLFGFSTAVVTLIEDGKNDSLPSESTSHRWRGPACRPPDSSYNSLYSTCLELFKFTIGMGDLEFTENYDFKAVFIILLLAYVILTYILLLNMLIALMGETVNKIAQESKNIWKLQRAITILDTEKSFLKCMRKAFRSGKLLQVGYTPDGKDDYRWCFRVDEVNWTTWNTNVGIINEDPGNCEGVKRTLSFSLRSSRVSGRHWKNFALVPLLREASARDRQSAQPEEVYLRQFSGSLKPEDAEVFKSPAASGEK
Summary of the method: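 TRPV1 cells loaded with Fluo-8 calcium dye; compound added and Ca2+ signal (ex 480/em 520 nm) followed 3 min, then capsaicin at EC20 added and read 2 more min to detect enhancement.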

[29] = target: Thyrotropin receptor (Homo sapiens) (UniProt P16473); assay: qHTS Assay for Antagonists of the Thyroid Stimulating Hormone Receptor (AID 488980); note: 0% is about no effect
Thyrotropin receptor (Homo sapiens), sequence (P16473 whole entry, looked up): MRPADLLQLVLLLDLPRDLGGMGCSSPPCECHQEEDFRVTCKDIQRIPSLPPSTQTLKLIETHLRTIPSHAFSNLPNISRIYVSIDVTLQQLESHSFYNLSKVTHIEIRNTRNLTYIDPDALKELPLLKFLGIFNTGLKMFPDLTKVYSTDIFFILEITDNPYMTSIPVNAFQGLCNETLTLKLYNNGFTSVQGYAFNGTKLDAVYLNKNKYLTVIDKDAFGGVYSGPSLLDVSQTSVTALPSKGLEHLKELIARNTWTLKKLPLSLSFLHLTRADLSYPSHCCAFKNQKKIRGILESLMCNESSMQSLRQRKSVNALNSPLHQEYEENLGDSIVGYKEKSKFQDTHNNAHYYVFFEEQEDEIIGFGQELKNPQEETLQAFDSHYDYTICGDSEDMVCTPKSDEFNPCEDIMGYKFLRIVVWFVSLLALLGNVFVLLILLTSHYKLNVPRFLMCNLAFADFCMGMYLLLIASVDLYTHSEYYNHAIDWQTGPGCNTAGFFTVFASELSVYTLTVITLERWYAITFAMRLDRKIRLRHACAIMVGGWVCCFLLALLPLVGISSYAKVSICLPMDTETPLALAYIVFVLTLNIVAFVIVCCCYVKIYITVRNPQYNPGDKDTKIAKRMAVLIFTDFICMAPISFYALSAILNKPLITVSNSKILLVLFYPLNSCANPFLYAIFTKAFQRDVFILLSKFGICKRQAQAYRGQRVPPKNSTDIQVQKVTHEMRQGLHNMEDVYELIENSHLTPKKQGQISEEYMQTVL
Summary of the method: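 Cells expressing human TSHR (HEK293) are dispensed in HBSS/HEPES containing 70 uM RO 20-1724, compound is added, then TSH at EC80 (4 nM final). Antibody in lysis buffer follows, 30 minutes at room temperature before HTRF detection.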

[30] = target: Thyrotropin-releasing hormone receptor (Homo sapiens) (UniProt P34981); assay: qHTS for Small Molecule Agonists and Allosteric Enhancers of Human TRH Receptor: Validation Screen for Agonists (AID 493127;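 active = calcium activation more than 3 SD above the typical response in the agonist read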; note: 0% is about no effect); settings: TRH receptor agonist cell assay; at 2 µM; stronger effect = higher value
Thyrotropin-releasing hormone receptor (Homo sapiens), sequence (P34981 whole entry, looked up): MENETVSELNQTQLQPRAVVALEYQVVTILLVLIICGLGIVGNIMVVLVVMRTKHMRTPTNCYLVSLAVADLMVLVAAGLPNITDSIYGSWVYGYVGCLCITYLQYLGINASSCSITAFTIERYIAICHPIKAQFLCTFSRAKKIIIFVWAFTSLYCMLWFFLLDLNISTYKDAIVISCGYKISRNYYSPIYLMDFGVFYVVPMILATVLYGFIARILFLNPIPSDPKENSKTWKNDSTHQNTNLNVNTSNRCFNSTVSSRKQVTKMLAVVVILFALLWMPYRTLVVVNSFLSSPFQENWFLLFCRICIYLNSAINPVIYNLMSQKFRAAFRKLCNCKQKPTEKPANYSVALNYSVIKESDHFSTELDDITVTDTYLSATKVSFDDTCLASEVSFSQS
Summary of the method: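 TRHR cells loaded with fluo-8 calcium dye; FDSS kinetic fluorescence (Ex 480/Em 530) read at 1 s/cycle after 23 nL compound addition. Agonist-mode calcium response recorded before the 10 nM TRH (EC20) addition.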

[31] = target: Galactokinase (Homo sapiens) (UniProt P51570); assay: qHTS Validation Assay for Inhibitors of Human Galactokinase (GALK) (AID 493189); note: 0% is about no effect
Summary of the method: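 Compounds were pin-transferred into ATP buffer, then GALK-galactose mix was added (final 5 nM enzyme, 100 uM galactose, 35 uM ATP). After 1 h at room temperature, remaining ATP was measured luminescently.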

[32] = Validation screen for small molecules that induce DNA re-replication in SW480 colon adenocarcinoma cells (AID 504364); note: 0% is about no effect
Summary of the method: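 SW480 cells (250/well) exposed 48 h at 37 C, 5% CO2, then Hoechst-stained 40 min. Nuclear DNA content imaged by fluorescence scanning (405 nm excitation, 500-530 nm emission); re-replication scored as increased nuclei with elevated intensity.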

[33] = target: Voltage-gated inwardly rectifying potassium channel KCNH2 (Homo sapiens) (UniProt Q12809); assay: qHTS Assay for Small Molecule Inhibitors of the Human hERG Channel Activity (AID 588834);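 note: top concentration of the series differs between compounds; % is set by controls: 0 for no effect and ±100 for the full control effect; lower thallium flux fluorescence means stronger hERG block; nearly all actives have a fitted effect of over 50% in size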
Summary of the method: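 Measured: FluxOR fluorescence after thallium stimulation in U2OS cells transduced with hERG by baculovirus. Compounds pre-incubated around 10 min; medium Opti-MEM with 2% FCS. AC50 from Hill equation.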

[34] = system: Zika virus NS2B-NS3 protease; assay: Primary screen GU AMC qHTS for Zika virus inhibitors (AID 1347154);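 note: 0% = no-inhibitor control and -100% = no-enzyme control; nearly all actives have a fitted effect of over 70% in size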
Summary of the method: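 Unlinked Zika NS2B hydrophilic domain–NS3 protease complex at 25 nM in 10 mM Tris-HCl pH 8.0, 0.01% Tween 20, with an AMC peptide substrate. Fluorescence change (340/450 nm) over 15 min at room temperature, normalized to controls, fitted to 4-parameter Hill.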

[35] = Primary qHTS for small molecule stabilizers of the endoplasmic reticulum resident proteome: Secreted ER Calcium Modulated Protein (SERCaMP) assay (AID 1508630); note: % is set by controls: 0 for no effect and ±100 for the full control effect
Summary of the method: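 GLuc-SERCaMP-expressing SH-SY5Y cells, pretreated 16 h with compound, are challenged with thapsigargin to empty ER calcium stores; after 4 h, coelenterazine is added directly to the medium and luminescence is imaged.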

CCCn1c(=O)c2[nH]c(-c3ccc(OCC(=O)Nc4ccc(C#N)cc4)cc3)nc2n(CCC)c1=O
-10.7%: max response ([14]; measured here: lipid channel max response)
inactive: activity change, negative = inhibition [1] -2.44% | activity change, negative = inhibition [3] -7.64% | activity, negative = inhibition [4] -13.8% | Potency [5] > 46 µM | Potency [6] > 46 µM | Potency [7] | Potency [8] | outcome [9] | Potency [10] | outcome [11] | outcome [12] | outcome [13] | activity change, negative = inhibition ([14]; at 57.5 µM (top of the series)) 1.01% | Potency [15] | Potency [16] | Potency [17] | Potency [18] | Potency [19] | Potency [20] | Potency [21] | Potency [22] | Potency [23] | Potency [24] | Potency [25] | Potency [26] | Potency [27] | outcome [28] | outcome [29] | activation [30] 0.938% | outcome [31] | outcome [32] | Potency [33] | Potency [34] | Potency [35]
active: Potency [2] 31.6 µM
-12.2%: max response ([14]; measured here: cell count channel max response)
